Reference: PubChem BioAssay
Calls of active or inactive are those of the source. Unless noted, how the calls were made is not given here.

Assays:
[1] = A549 cell viability effects, profiling panel, calcein-AM fluorescence, 48 h, basal (AID 1162); details: higher = more signal; further: test concentration not given here
[2] = adipocyte viability effects, profiling panel, cell-based, 3T3-L1 adipocytes, calcein-AM fluorescence, 48 h, basal (AID 1163); details: 3T3-L1 adipocytes viability, higher = more signal; further: test concentration not given here
[3] = HepG2 cell viability effects, profiling panel, calcein-AM fluorescence, 48 h, basal (AID 1164); details: higher = more signal; further: test concentration not given here
[4] = MM1S cell viability effects, profiling panel, calcein-AM fluorescence, 48 h, basal (AID 1165); details: higher = more signal;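 further: viability of MM1S multiple myeloma cells under basal unstimulated conditions; test concentration not given here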
[5] = basal RPMI8226 viability, no added stimulus, profiling panel, cell-based, calcein-AM fluorescence, 48 h, PK04 Diversity Set (AID 1166); details: RPMI8226 myeloma viability, higher = more signal;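 further: cells grown under basal conditions without added stimulus; test concentration not given here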
[6] = basal HepG2 mitochondrial membrane potential changes, profiling panel, cell-based, JC-1 fluorescence, 24 h, 100 nL compound (AID 1167); details: higher = more signal; further: test concentration not given here
[7] = basal 3T3-L1 adipocyte mitochondrial potential changes, profiling panel, cell-based, JC-1 fluorescence, 3T3-L1 adipocytes, 24 h, 100 nL compound (AID 1168); details: JC-1 mitochondrial fluorescence, higher = more signal, called active from +8 up or from −8 down; further: test concentration not given here
[8] = basal RPMI8226 mitochondrial membrane potential changes, profiling panel, cell-based, JC-1 fluorescence, 24 h, 100 nL compound (AID 1169); details: RPMI8226 myeloma, JC-1 mitochondrial potential fluorescence, higher = more signal; further: test concentration not given here
[9] = basal MM1S mitochondrial membrane potential changes, profiling panel, cell-based, JC-1 fluorescence, 24 h, 100 nL compound (AID 1170); details: higher = more signal; further: test concentration not given here
[10] = A549 lung cancer cell viability effects, profiling panel, resazurin fluorescence, 24 h, PK04 Diversity Set (AID 1171); details: higher = more signal, called active from +8 up or from −8 down; further: test concentration not given here
[11] = HepG2 liver cancer cell viability effects, profiling panel, resazurin fluorescence, 24 h, PK04 Diversity Set (AID 1172); details: higher = more signal; further: test concentration not given here
[12] = basal S. cerevisiae growth modulation, no modifier, primary screen, OD600, strain BY4716, 24 h, basal condition (AID 1173); details: OD600, 24 h, higher = more signal, called active from +8 up or from −8 down
[13] = MM1S myeloma cell viability, profiling panel, resazurin fluorescence, basal, 24 h, PK04 Diversity Set (AID 1174); details: higher = more signal, called active from +8 up or from −8 down;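 further: MM1S multiple myeloma cell line; test concentration not given here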
[14] = target: Dihydroorotate dehydrogenase (quinone), mitochondrial (Plasmodium falciparum (isolate 3D7)) (UniProt Q08210); test: PfDHODH enzyme inhibitors, primary screen, biochemical, C-terminal His tag, absorbance 600 nm (AID 1175); details: DCIP absorbance 600 nm, higher = more signal, called active from +8 up or from −8 down;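 further: recombinant parasite enzyme with a five histidine tag at its C terminus; test concentration not given here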
[15] = P. aeruginosa biofilm formation inhibitors, primary screen, strain PAO1, LB-PBS medium, absorbance 600 nm (AID 1176); further: test concentration not given here; details: P. aeruginosa PAO1 growth/biofilm, A600, 12 h; higher = more signal
[16] = S. cerevisiae RM11-1a growth modifiers, primary screen, strain RM11-1a, OD600, basal, 24 h (AID 1177); details: OD600, 24 h, higher = more signal, called active from +8 up or from −8 down;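 further: cultures grown under basal conditions with no added stressor; test concentration not given here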
[17] = E. coli acrAB mutant growth effects, primary screen, E. coli filamentation inducers, strain DRC39, OD650, 24 h (AID 1178); details: higher = more signal, called active from +8 up or from −8 down;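 further: growth measured as culture turbidity by optical density at 650 nm; test concentration not given here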
[18] = E. coli acrAB mutant growth effects, primary screen, E. coli filamentation inducers, strain DRC39, OD650, 48 h (AID 1179);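 further: screen aims at cell division blockers that make cells filament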; details: E. coli DRC39 delta-acrAB growth, higher = more signal, called active from +8 up or from −8 down
[19] = RPMI8226 myeloma cell viability, profiling panel, resazurin fluorescence, basal, 24 h, PK04 Diversity Set (AID 1180); details: higher = more signal;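 further: RPMI8826 multiple myeloma cell line at 5000 cells per well; test concentration not given here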
[20] = target: E3 ubiquitin-protein ligase XIAP (Homo sapiens) (UniProt P98170); test: XIAP binders, primary screen, biophysical, small-molecule microarray, fluorescence 635 nm (AID 1181); details: small-molecule microarray binding, higher = more signal;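 further: score merges 667 nm emission and signal to noise over triplicate slides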
Chain of E3 ubiquitin-protein ligase XIAP (Homo sapiens) (P98170 whole entry, looked up): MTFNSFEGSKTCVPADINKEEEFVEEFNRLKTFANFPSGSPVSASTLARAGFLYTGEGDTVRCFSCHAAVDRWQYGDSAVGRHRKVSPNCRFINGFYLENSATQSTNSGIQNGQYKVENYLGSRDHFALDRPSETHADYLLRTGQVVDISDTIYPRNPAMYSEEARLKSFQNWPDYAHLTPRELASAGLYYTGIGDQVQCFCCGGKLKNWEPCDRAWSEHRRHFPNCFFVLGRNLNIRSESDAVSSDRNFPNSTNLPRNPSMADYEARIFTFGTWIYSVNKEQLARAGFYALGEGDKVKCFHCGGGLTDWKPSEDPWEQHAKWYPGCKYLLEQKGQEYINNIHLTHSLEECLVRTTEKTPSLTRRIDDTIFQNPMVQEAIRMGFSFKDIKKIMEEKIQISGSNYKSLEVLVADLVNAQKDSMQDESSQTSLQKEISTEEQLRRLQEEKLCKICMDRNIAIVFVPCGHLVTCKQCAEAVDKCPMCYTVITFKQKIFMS

Chain of Dihydroorotate dehydrogenase (quinone), mitochondrial (Plasmodium falciparum (isolate 3D7)) (Q08210 whole entry, looked up): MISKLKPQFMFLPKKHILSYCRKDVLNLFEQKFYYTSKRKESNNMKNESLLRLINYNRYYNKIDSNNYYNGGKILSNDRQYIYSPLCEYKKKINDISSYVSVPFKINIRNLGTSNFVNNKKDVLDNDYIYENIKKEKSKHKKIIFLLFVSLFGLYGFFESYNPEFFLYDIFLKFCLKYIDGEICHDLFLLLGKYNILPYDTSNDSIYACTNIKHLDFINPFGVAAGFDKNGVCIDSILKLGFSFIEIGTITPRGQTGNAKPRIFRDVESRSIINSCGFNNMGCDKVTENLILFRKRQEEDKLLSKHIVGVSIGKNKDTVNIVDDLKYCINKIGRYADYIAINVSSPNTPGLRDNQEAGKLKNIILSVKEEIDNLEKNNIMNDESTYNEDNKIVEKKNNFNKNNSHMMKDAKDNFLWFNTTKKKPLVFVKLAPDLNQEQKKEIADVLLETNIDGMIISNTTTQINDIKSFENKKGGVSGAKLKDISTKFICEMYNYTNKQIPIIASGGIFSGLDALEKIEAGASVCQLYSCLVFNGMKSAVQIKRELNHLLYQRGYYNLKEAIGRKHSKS

Structure (SMILES)	z-score [1]	z-score [2]	z-score [3]	z-score [4]	z-score [5]	z-score [6]	z-score [7]	z-score [8]	z-score [9]	z-score [10]	z-score [11]	z-score [12]	z-score [13]	composite z-score [14]	z-score [15]	z-score [16]	z-score [17]	z-score [18]	z-score [19]	composite z-score [20]
CN1C(=O)C2C=CC(C(O)c3cccc(O)c3)N(Nc3ccccc3)C2C1=O (stereo not given)	-0.501	-0.58	-0.333	-1.58	-1.67	-0.579	0.548 (inactive)	-0.419	-0.179	0.0494 (inactive)	0.0748	0.655 (inactive)	-0.462 (inactive)	0.613 (inactive)	-0.159 (inactive)	0.837 (inactive)	-1.32 (inactive)	-0.17 (inactive)	-2.48	-0.0812
CCCCCCCCCCC(O)C1C=CC2C(=O)N(C)C(=O)C2N1NC(=O)OC(C)(C)C (stereo not given)	-3.85	0.0766	-5.09	-3.91	-4.14	-3.31	-0.464 (inactive)	-0.946	-2.37	-3.67 (inactive)	-5.01	-5.22 (inactive)	-4.74 (inactive)	1.1 (inactive)	0.0337 (inactive)	1.05 (inactive)	-0.235 (inactive)	-1.45 (inactive)	-5.64	0.109
CO[C@H]1O[C@H](CO)[C@@H](OC(=O)Nc2ccc3c(c2)OCO3)[C@H](OC(=O)c2cc3ccccc3[nH]2)[C@H]1OC(=O)c1cc2ccccc2[nH]1	0.603	0.477	0.463	-1.98	1.11	-2.54	1.27 (inactive)	-0.31	-1.29	-3.63 (inactive)	-2.92	-0.237 (inactive)	-3.48 (inactive)	-1.53 (inactive)	0.69 (inactive)	-0.81 (inactive)	0.387 (inactive)	1.42 (inactive)	-3.84	0.151
CC1=C[C@@]2(CO)C(=O)[C@]3(CO3)[C@@H]1[C@H]1[C@]2(C)C=C(CO)C(=O)[C@]12CO2	0.23	0.263	-0.164	-3.33	-0.753	-0.38	-0.311 (inactive)	0.249	-2.11	0.474 (inactive)	0.693	-2.6 (inactive)	-0.54 (inactive)	-2.12 (inactive)	-0.614 (inactive)	-0.813 (inactive)	0.477 (inactive)	0.655 (inactive)	0.483	-0.227
COc1ccc(C(O)C2C=CC3C(=O)N(c4ccccc4)C(=O)C3N2Nc2ccc([N+](=O)[O-])cc2)cc1 (stereo not given)	-0.27	-1.06	0.168	-0.495	0.0223	-0.378	-1.52 (inactive)	0.0302	-0.909	0.0404 (inactive)	-0.724	0.402 (inactive)	-0.754 (inactive)	-0.0727 (inactive)	0.837 (inactive)	0.613 (inactive)	-1.2 (inactive)	-0.996 (inactive)	-0.502	0.21
CN1C(=O)C2C=CC(C(O)c3ccccn3)N(N(c3ccccc3)c3ccccc3)C2C1=O (stereo not given)	-0.711	-1.63	-0.108	0.0262	-0.771	-1.53	-0.695 (inactive)	0.305	-0.468	-0.859 (inactive)	-1.15	0.527 (inactive)	-0.555 (inactive)	0.464 (inactive)	1.01 (inactive)	0.429 (inactive)	-0.155 (inactive)	-0.38 (inactive)	-0.368	0.304
CCOC(=O)C[C@H]1[C@H](OC(=O)Cc2ccc3c(c2)OCO3)[C@@H](NC(=O)CC(C)C)c2cc(OCCCO)ccc2N1C(=O)Cc1ccc(OC)cc1	0.777	0.413	1.63	-0.322	0.791	3.73	0.31 (inactive)	0.139	-0.19	-0.581 (inactive)	-0.334	-0.252 (inactive)	-0.0151 (inactive)	-1.26 (inactive)	0.101 (inactive)	-1.73 (inactive)	0.287 (inactive)	0.629 (inactive)	0.2	-0.0622
COCCOC(=O)N1C(=O)[C@@]2(c3cc(C#Cc4ccc(OC)cc4)ccc31)[C@H](c1ccccc1OCCO)N1[C@H](c3ccccc3)[C@H](c3ccccc3)OC(=O)[C@H]1[C@@H]2C(=O)N1CCCCCCC1	0.161	1.62	1.19	-0.248	-0.584	0.591	3.46 (inactive)	-0.686	-1.16	0.375 (inactive)	0.457	1.29 (inactive)	0.0229 (inactive)	-1.26 (inactive)	3.49 (inactive)	1.84 (inactive)	-0.398 (inactive)	0.118 (inactive)	0.504	0.223
O=C(NCC(F)(F)F)[C@@H]1c2ccccc2C(=O)N(Cc2cc(F)cc(C(F)(F)F)c2)[C@H]1c1ccc(CO)cc1	0.792	0.929	-0.158	0.227	-0.202	1.23	0.00233 (inactive)	-0.656	-0.389	0.44 (inactive)	-0.16	-0.359 (inactive)	0.0875 (inactive)	0.94 (inactive)	0.221 (inactive)	0.933 (inactive)	0.647 (inactive)	-0.0858 (inactive)	0.867	-0.126
